The source made the active and inactive calls. Unless noted, no rule for the calls is given here.
Legend:
[1] = compound effects on lung adenocarcinoma cell viability – A549, calcein-AM fluorescence, 48 h, basal, profiling panel (AID 1162); settings: higher = more signal; also: test concentration not given here
[2] = compound effects on differentiated 3T3-L1 adipocyte viability – cell-based, 3T3-L1 adipocytes, calcein-AM fluorescence, 48 h, basal, profiling panel (AID 1163); settings: 3T3-L1 adipocytes viability, higher = more signal; also: test concentration not given here
[3] = compound effects on hepatocellular carcinoma cell viability – HepG2, calcein-AM fluorescence, 48 h, basal, profiling panel (AID 1164); settings: higher = more signal; also: test concentration not given here
[4] = compound effects on multiple myeloma cell viability – MM1S, calcein-AM fluorescence, 48 h, basal, profiling panel (AID 1165); settings: higher = more signal;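 also: viability of MM1S multiple myeloma cells under basal unstimulated conditions; test concentration not given here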
[5] = calcein-AM signal in unstimulated myeloma cells – cell-based, calcein-AM fluorescence, 48 h, PK04 Diversity Set, profiling panel (AID 1166); settings: RPMI8226 myeloma viability, higher = more signal;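 also: cells grown under basal conditions without added stimulus; test concentration not given here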
[6] = JC-1 mitochondrial signal, unstimulated HepG2 cells – cell-based, JC-1 fluorescence, 24 h, 100 nL compound, profiling panel (AID 1167); settings: HepG2 mitochondrial potential, higher = more signal; also: test concentration not given here
[7] = JC-1 mitochondrial signal, unstimulated adipocytes – cell-based, JC-1 fluorescence, 3T3-L1 adipocytes, 24 h, 100 nL compound, profiling panel (AID 1168); settings: JC-1 mitochondrial fluorescence, higher = more signal, called active from +8 up or from −8 down; also: test concentration not given here
[8] = JC-1 mitochondrial signal, unstimulated myeloma cells – cell-based, JC-1 fluorescence, RPMI8226, 24 h, 100 nL compound, profiling panel (AID 1169); settings: JC-1 mitochondrial potential fluorescence, higher = more signal; also: test concentration not given here
[9] = JC-1 mitochondrial signal, unstimulated MM1S myeloma – cell-based, JC-1 fluorescence, 24 h, 100 nL compound, profiling panel (AID 1170); settings: MM1S mitochondrial potential, higher = more signal; also: test concentration not given here
[10] = resazurin metabolic signal in A549 cells – cell-based, resazurin fluorescence, 24 h, PK04 Diversity Set, profiling panel (AID 1171); settings: A549 viability, higher = more signal, called active from +8 up or from −8 down; also: test concentration not given here
[11] = resazurin metabolic signal in HepG2 cells – cell-based, resazurin fluorescence, 24 h, PK04 Diversity Set, profiling panel (AID 1172); settings: HepG2 viability, higher = more signal; also: test concentration not given here
[12] = budding yeast growth changes without added modifier – OD600, strain BY4716, 24 h, basal condition, primary screen (AID 1173); settings: S. cerevisiae BY4716 growth, OD600, 24 h; higher = more signal, called active from +8 up or from −8 down
[13] = viability profiling in MM1S myeloma cells – cell-based, resazurin fluorescence, basal, 24 h, PK04 Diversity Set, profiling panel (AID 1174); settings: higher = more signal, called active from +8 up or from −8 down; also: test concentration not given here
[14] = molecular target: Dihydroorotate dehydrogenase (quinone), mitochondrial (Plasmodium falciparum (isolate 3D7)) (UniProt Q08210); experiment: inhibition of P. falciparum DHODH – biochemical, C-terminal His tag, absorbance 600 nm, primary screen (AID 1175); settings: PfDHODH enzyme, DCIP absorbance 600 nm; higher = more signal, called active from +8 up or from −8 down;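 also: recombinant parasite enzyme with a five histidine tag at its C terminus; test concentration not given here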
Dihydroorotate dehydrogenase (quinone), mitochondrial (Plasmodium falciparum (isolate 3D7)), sequence (Q08210 whole entry, looked up): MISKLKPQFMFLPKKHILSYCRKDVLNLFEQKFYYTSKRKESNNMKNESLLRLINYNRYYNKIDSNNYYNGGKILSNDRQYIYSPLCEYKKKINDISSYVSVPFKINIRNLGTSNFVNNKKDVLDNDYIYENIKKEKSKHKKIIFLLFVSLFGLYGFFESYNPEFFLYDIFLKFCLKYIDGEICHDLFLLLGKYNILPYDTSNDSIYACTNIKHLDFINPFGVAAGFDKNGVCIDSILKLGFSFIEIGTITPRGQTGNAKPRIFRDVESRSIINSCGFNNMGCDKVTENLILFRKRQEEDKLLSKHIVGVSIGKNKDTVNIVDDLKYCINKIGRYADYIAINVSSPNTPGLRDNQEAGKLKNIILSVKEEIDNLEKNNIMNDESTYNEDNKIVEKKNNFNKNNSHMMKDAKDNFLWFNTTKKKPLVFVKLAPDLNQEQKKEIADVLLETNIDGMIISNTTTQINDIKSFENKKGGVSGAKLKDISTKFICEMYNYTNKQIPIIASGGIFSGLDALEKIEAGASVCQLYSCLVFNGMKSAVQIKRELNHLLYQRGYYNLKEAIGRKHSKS

[15] = inhibition of PAO1 biofilm formation – strain PAO1, LB-PBS medium, absorbance 600 nm, primary screen (AID 1176); also: test concentration not given here; settings: P. aeruginosa PAO1 growth/biofilm, A600, 12 h; higher = more signal
[16] = growth modulation of vineyard yeast isolate – strain RM11-1a, OD600, basal, 24 h, primary screen (AID 1177);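 also: cultures grown under basal conditions with no added stressor; test concentration not given here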; settings: S. cerevisiae RM11-1a growth, OD600, 24 h; higher = more signal, called active from +8 up or from −8 down
[17] = growth of efflux-deficient E. coli DRC39 – strain DRC39, OD650, 24 h, E. coli filamentation inducers, primary screen (AID 1178);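 also: growth measured as culture turbidity by optical density at 650 nm; test concentration not given here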; settings: E. coli DRC39 acrAB, higher = more signal, called active from +8 up or from −8 down
[18] = growth of efflux-deficient E. coli DRC39 – strain DRC39, OD650, 48 h, E. coli filamentation inducers, primary screen (AID 1179);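 also: screen aims at cell division blockers that make cells filament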; settings: E. coli DRC39 delta-acrAB growth, higher = more signal, called active from +8 up or from −8 down
[19] = viability profiling in RPMI8226 myeloma cells – cell-based, resazurin fluorescence, basal, 24 h, PK04 Diversity Set, profiling panel (AID 1180); settings: higher = more signal;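 also: RPMI8826 multiple myeloma cell line at 5000 cells per well; test concentration not given here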
[20] = molecular target: E3 ubiquitin-protein ligase XIAP (Homo sapiens) (UniProt P98170); experiment: small molecules binding XIAP protein – biophysical, small-molecule microarray, fluorescence 635 nm, primary screen (AID 1181); settings: higher = more signal;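 also: score merges 667 nm emission and signal to noise over triplicate slides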
E3 ubiquitin-protein ligase XIAP (Homo sapiens), sequence (P98170 whole entry, looked up): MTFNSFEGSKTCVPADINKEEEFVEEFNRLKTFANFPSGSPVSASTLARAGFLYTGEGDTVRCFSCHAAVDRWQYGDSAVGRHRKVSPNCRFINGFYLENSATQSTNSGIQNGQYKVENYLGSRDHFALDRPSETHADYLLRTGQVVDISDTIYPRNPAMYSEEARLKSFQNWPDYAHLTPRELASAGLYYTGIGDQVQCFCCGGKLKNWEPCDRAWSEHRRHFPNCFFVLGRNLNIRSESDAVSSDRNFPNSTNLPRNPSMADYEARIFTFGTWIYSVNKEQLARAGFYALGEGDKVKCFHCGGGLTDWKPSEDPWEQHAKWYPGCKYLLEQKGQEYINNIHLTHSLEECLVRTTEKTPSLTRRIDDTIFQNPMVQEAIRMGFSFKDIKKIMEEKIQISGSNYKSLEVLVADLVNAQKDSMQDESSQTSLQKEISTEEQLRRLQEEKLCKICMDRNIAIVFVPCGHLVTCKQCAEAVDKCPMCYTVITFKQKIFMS

Row | Structure (SMILES) | z-score [1] | z-score [2] | z-score [3] | z-score [4] | z-score [5] | z-score [6] | z-score [7] | z-score [8] | z-score [9] | z-score [10] | z-score [11] | z-score [12] | z-score [13] | composite z-score [14] | z-score [15] | z-score [16] | z-score [17] | z-score [18] | z-score [19] | composite z-score [20]
1 | O=C1OCC=C[C@H]2OC34C=CCN(c5ccc(Cl)cc5)C(=O)[C@H]3N(CCCCCO)C(=O)[C@@H]4[C@@H]12 (stereo not given in full) | -0.746 | 0.699 | -0.231 | 0.733 | 0.707 | -0.26 | 0.37 (inactive) | 0.536 | 1.35 | -0.283 (inactive) | -0.46 | -1.1 (inactive) | -0.338 (inactive) | 0.193 (inactive) | -0.0963 (inactive) | 0.119 (inactive) | 0.602 (inactive) | 0.182 (inactive) | 0.0508 | 0.287
2 | COc1c(C)cc(-c2cc3c(c(Cc4ccccc4)n2)[Si](C(C)C)(C(C)C)OC3)cc1C | -0.983 | -1.44 | 0.269 | -0.418 | -0.0095 | -1 | -0.737 (inactive) | 0.0185 | -0.00287 | -0.124 (inactive) | -0.683 | 1.06 (inactive) | -0.533 (inactive) | -0.0592 (inactive) | 0.055 (inactive) | 0.576 (inactive) | -0.363 (inactive) | -0.779 (inactive) | -0.661 | -0.138
3 | COC(=O)[C@@]1(Cc2ccc(OC)cc2)[C@H]2c3cc(C(=O)N(C)C)n(Cc4ccccc4)c3C[C@H]2CN1C(=O)c1ccccc1 | 0.0457 | 0.245 | -2.3 | -2.27 | -2.17 | 2.45 | -0.45 (inactive) | -0.398 | -1.85 | 0.616 (inactive) | 2.31 | -0.373 (inactive) | -1.15 (inactive) | 0.171 (inactive) | 0.756 (inactive) | 0.692 (inactive) | 0.111 (inactive) | 0.892 (inactive) | -1.66 | 0.0791
4 | CCOc1cc(C(O)C2C=CC3C(=O)N(C4CCCCC4)C(=O)C3N2Nc2ccc(OC)cc2)ccc1O (stereo not given) | 0.366 | -0.786 | 0.772 | 0.26 | -0.141 | 0.551 | 0.283 (inactive) | -0.0341 | -1.87 | 0.265 (inactive) | 0.182 | 0.0779 (inactive) | 0.312 (inactive) | -0.665 (inactive) | 0.698 (inactive) | 0.0701 (inactive) | 0.231 (inactive) | 1.13 (inactive) | 0.753 | 0.169
5 | COCCOC(=O)N1C(=O)[C@@]2(c3cc(C#Cc4ccc(OC)cc4)ccc31)[C@H](C(=O)NC[C@H](O)c1ccccc1)[C@H]1C(=O)O[C@H](c3ccccc3)[C@H](c3ccccc3)N1[C@@H]2c1ccc(O)cc1 | -0.24 | 0.711 | -0.862 | -2.08 | -2.34 | -2.11 | 1.54 (inactive) | -0.723 | 0.122 | 0.397 (inactive) | -0.857 | -0.11 (inactive) | -1.09 (inactive) | -0.352 (inactive) | 1.34 (inactive) | 0.552 (inactive) | -0.365 (inactive) | -0.736 (inactive) | -1.32 | 0.261
6 | COCCCNC(=O)[C@]1(CCC(=O)OC(C)(C)C)N=C(c2ccc(OCCCO)cc2)O[C@@H]1c1ccccc1 | 0.369 | -0.342 | -0.797 | 0.326 | -0.0674 | -0.145 | 0.0968 (inactive) | 0.86 | -0.705 | 0.119 (inactive) | -0.402 | 0.397 (inactive) | -0.121 (inactive) | 0.152 (inactive) | 0.413 (inactive) | 0.0279 (inactive) | -0.286 (inactive) | -0.0848 (inactive) | -0.354 | 0.081
7 | CC=CC(O)C1C=CC2C(=O)N(C)C(=O)C2N1N1CCCCC1 (stereo not given) | -0.0516 | -2.06 | -0.843 | -0.714 | -0.922 | -1.52 | -1.36 (inactive) | -0.615 | -0.00172 | -0.232 (inactive) | -0.245 | 0.383 (inactive) | -0.986 (inactive) | -0.811 (inactive) | 0.378 (inactive) | -0.714 (inactive) | -1.07 (inactive) | -0.923 (inactive) | -1.36 | -0.114
8 | C=CCN1C(=O)[C@@]2(O[C@@H](CCn3cc([C@H](O)c4ccccc4)nn3)[C@H]([Si](C)(C)c3ccc(OC)cc3)[C@H]2C)c2ccccc21 | -1.05 | 0.432 | -1.49 | -2.7 | -4.27 | 1.06 | -0.644 (inactive) | -0.967 | -0.364 | -1.76 (inactive) | -0.986 | 0.117 (inactive) | -1.83 (inactive) | -0.198 (inactive) | 0.626 (inactive) | 0.93 (inactive) | -0.599 (inactive) | -0.857 (inactive) | -1.97 | 0.144
9 | COC(=O)C[C@H]1O[C@]2(C(=O)N(C)c3ccccc32)[C@@H](C)[C@@H]1[Si](C)(C)c1ccc(C)cc1 | -1.55 | 0.163 | -0.151 | -1.5 | -4.12 | -0.39 | 0.329 (inactive) | -0.991 | 0.413 | -0.447 (inactive) | -0.501 | -2.64 (inactive) | 1.47 (inactive) | 0.0559 (inactive) | -0.884 (inactive) | 0.155 (inactive) | 1.37 (inactive) | -0.466 (inactive) | 0.789 | -0.0172

Reference: PubChem BioAssay
